Test results from paper PMC5700166.
Changes are numbered by the printed parent chain.

How the values were obtained:
Assay in all cases: protein-binding microarray (PBM); PBM: ~300 nM protein, 6 mM HEPES pH 7.8, 80 mM KCl, 0.5 mM EDTA, 0.5 mM EGTA, 6% glycerol, 35 ng/ul poly-dIdC, 1% milk, 1 h, room temperature; Ap Aiptasia and Nv Nematostella (sea anemones) / Co Capsaspora / Aq Amphimedon (sponge) / Dm Drosophila / Hu human; RHD is the Rel homology domain; high values mean tight binding
Details in all cases: dsDNA, one strand shown
GST-Ap-NF-kB RHD = target: T1, GST-Ap-NF-kB RHD (Exaiptasia pallida (Aiptasia), UniProt A0A913YAJ5 2-422)
T1 sequence: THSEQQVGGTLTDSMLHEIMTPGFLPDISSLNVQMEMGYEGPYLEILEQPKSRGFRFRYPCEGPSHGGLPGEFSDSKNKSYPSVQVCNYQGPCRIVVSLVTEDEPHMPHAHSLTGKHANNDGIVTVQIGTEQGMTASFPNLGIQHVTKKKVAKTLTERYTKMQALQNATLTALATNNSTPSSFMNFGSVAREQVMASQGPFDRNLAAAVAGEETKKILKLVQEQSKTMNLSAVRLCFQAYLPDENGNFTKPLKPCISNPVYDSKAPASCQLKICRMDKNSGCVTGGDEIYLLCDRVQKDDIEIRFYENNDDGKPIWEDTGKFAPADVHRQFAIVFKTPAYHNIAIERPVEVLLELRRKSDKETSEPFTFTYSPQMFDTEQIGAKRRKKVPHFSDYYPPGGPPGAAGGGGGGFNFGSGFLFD

[1] = target: T2, GST-Nv-NF-kB (Cys allele) (Nematostella vectensis, UniProt E5G601 2-411)
T2 sequence: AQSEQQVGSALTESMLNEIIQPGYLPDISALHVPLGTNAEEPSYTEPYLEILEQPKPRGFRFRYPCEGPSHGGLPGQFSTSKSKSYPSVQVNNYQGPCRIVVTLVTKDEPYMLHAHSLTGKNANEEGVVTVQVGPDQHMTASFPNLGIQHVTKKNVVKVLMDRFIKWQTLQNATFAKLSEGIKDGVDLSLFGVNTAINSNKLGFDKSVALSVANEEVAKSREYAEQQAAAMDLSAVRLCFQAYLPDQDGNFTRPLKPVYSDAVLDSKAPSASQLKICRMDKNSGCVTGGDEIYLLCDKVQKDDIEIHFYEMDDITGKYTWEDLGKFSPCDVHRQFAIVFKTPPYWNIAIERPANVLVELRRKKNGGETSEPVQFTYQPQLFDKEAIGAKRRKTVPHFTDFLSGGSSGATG

[2] = target: T3, GST-Nv-NF-kB (Ser allele) (Nematostella vectensis, UniProt A7UNT2 2-411)
T3 sequence: T2 sequence with Q21R, C66S, S207N, E215Q, V217A, E225K, A268E, D399E

GST-Co-NF-kB = target: T4, GST-Co-NF-kB (Capsaspora owczarzaki, UniProt F1ARL5 200-546)
T4 sequence: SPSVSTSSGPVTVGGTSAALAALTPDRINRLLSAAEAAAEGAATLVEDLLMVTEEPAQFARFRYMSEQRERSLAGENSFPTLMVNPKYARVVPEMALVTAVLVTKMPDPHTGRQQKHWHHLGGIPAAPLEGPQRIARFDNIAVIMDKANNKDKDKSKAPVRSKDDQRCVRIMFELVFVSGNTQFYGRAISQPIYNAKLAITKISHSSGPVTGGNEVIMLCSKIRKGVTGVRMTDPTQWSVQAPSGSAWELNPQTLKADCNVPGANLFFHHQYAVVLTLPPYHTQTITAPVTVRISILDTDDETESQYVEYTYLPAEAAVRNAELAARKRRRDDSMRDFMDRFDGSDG

GST-Dm-Relish = target: T5, GST-Dm-Relish (Drosophila melanogaster, UniProt Q94527 99-473)
T5 sequence: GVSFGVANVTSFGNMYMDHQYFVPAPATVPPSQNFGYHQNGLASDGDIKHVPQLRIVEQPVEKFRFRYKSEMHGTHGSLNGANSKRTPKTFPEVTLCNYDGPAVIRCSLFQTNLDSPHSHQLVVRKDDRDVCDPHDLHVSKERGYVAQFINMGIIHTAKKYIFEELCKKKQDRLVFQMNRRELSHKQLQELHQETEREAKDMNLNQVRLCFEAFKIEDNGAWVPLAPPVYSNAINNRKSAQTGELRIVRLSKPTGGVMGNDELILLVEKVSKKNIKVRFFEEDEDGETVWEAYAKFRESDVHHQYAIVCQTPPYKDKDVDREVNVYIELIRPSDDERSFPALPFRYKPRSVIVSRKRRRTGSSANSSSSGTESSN

GST-Aq-NF-kB = target: T6, GST-Aq-NF-kB (Amphimedon queenslandica, UniProt A9Y5G7 2-389)
T6 sequence: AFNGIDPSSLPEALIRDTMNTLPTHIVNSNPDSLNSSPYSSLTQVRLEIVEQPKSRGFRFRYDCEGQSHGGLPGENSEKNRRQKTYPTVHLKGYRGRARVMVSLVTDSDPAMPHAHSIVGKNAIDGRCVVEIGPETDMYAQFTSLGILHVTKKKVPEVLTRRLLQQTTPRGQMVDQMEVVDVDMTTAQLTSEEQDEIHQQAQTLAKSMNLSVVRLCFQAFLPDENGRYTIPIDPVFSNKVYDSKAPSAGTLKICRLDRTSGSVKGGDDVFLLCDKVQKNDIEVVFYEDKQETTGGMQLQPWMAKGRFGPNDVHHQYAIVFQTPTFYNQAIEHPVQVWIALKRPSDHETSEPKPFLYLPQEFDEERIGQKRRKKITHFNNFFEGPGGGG

GST-Hu-p50 = GST-Hu-p50 (Homo sapiens, UniProt P19838 7-356)
Chain of GST-Hu-p50 (P19838 7-356): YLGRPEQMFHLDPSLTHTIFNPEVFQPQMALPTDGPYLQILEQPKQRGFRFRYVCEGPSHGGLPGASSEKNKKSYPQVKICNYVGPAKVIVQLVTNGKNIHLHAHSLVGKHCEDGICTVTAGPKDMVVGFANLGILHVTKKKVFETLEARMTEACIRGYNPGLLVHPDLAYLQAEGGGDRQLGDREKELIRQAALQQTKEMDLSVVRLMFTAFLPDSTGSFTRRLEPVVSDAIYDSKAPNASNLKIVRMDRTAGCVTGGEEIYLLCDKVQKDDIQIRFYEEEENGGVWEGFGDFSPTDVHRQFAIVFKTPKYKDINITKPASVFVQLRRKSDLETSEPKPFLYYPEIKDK

Row | Sequence | binding signal (GST-Ap-NF-kB RHD) [z-score] | binding signal [1] [z-score] | binding signal [2] [z-score] | binding signal (GST-Co-NF-kB) [z-score] | binding signal (GST-Dm-Relish) [z-score] | binding signal (GST-Aq-NF-kB) [z-score] | binding signal (GST-Hu-p50) [z-score]
1 | CCGATTAACATCAGGGAAAAATATGATGTTAATCGGGTCTTGATTCGCTTGACGCTGCTG | 3.68 | 5.51 | 7.16 | 5.79 | 2.03 | 5.19 | 4.2
2 | CCGATTAACATCAAGGGGAAATCTGATGTTAATCGGGTCTTGATTCGCTTGACGCTGCTG | 8.38 | 9.53 | 12.2 | 7.59 | 6.04 | 6.89 | 7.08
3 | CCGATTAACATCAGGGGTAACCCTGATGTTAATCGGGTCTTGATTCGCTTGACGCTGCTG | 4.06 | 2.99 | 2.19 | 4.77 | 4.12 | 5.1 | 3.1
4 | CCGATTAACATCAGGGGGGTGGATGATGTTAATCGGGTCTTGATTCGCTTGACGCTGCTG | 4.23 | 3.15 | 4.75 | 3.78 | 3.78 | 4.03 | 4.19
5 | CCGATTAACATCAGGGAAATACCTGATGTTAATCGGGTCTTGATTCGCTTGACGCTGCTG | 6 | 8.81 | 6.78 | 3.06 | 8.42 | 9.82 | 5.57
6 | CCGATTAACATCAGGGGGATTAATGATGTTAATCGGGTCTTGATTCGCTTGACGCTGCTG | 6.25 | 6.39 | 7.21 | 6.77 | 5.97 | 5.39 | 6.36
7 | CCGATTAACATCAGAAATACCCCTGATGTTAATCGGGTCTTGATTCGCTTGACGCTGCTG | 6.58 | 6.99 | 6.08 | 4.66 | 4.99 | 6.25 | 5.86
8 | CCGATTAACATCAAAATTGCCCCTGATGTTAATCGGGTCTTGATTCGCTTGACGCTGCTG | 3.3 | 4.73 | 5.76 | 3.12 | 2.43 | 4.55 | 5.1
9 | CCGATTAACATCAAAAATCCCCATGATGTTAATCGGGTCTTGATTCGCTTGACGCTGCTG | 9.63 | 10.8 | 11.4 | 5.31 | 9.64 | 7.92 | 7.94
10 | CCGATTAACATCACAAACTCCCCTGATGTTAATCGGGTCTTGATTCGCTTGACGCTGCTG | 7.26 | 5.84 | 7.23 | 4.83 | 5.81 | 5.35 | 5.66
11 | CCGATTAACATCAAAACTTTCCCTGATGTTAATCGGGTCTTGATTCGCTTGACGCTGCTG | 4.81 | 8.68 | 8.65 | 6.16 | 4.08 | 7.54 | 5.54
12 | CCGATTAACATCAGGGGAGAAACTGATGTTAATCGGGTCTTGATTCGCTTGACGCTGCTG | 4.39 | 4.53 | 5.55 | 7.07 | 5.35 | 3.64 | 4.05
13 | CCGATTAACATCAAAAAACCACCTGATGTTAATCGGGTCTTGATTCGCTTGACGCTGCTG | 4.79 | 5.1 | 7.1 | 1.37 | 8.7 | 5.41 | 6.81
14 | CCGATTAACATCAAGTTTTCCCCTGATGTTAATCGGGTCTTGATTCGCTTGACGCTGCTG | 8.03 | 8.76 | 11.2 | 10.3 | 6.09 | 6.59 | 6.59
15 | CCGATTAACATCACGGGGCCCCCTGATGTTAATCGGGTCTTGATTCGCTTGACGCTGCTG | 5.45 | 3.6 | 2.68 | 1.49 | 3.89 | 4.31 | 3.47
16 | CCGATTAACATCAGATATTCCCATGATGTTAATCGGGTCTTGATTCGCTTGACGCTGCTG | 3.86 | 3.21 | 3.17 | 2.8 | 1.78 | 2.67 | 1.97
17 | CCGATTAACATCAAAGCTTCCCCTGATGTTAATCGGGTCTTGATTCGCTTGACGCTGCTG | 5.17 | 6.28 | 7.74 | 7.56 | 3.8 | 4.64 | 5.4
18 | CCGATTAACATCAGGGAGGGAAATGATGTTAATCGGGTCTTGATTCGCTTGACGCTGCTG | 2.6 | 4.76 | 3.78 | 3.79 | 1.23 | 3.72 | 2.8
19 | CCGATTAACATCAGGGGAATACATGATGTTAATCGGGTCTTGATTCGCTTGACGCTGCTG | 6.98 | 8.02 | 7.97 | 6.18 | 6.02 | 5.87 | 5.42
20 | CCGATTAACATCAAGGGTATTCCTGATGTTAATCGGGTCTTGATTCGCTTGACGCTGCTG | 5.29 | 5.81 | 4.65 | 1.17 | 7.04 | 5.86 | 4.55
21 | CCGATTAACATCAGGGGGTATAATGATGTTAATCGGGTCTTGATTCGCTTGACGCTGCTG | 5.4 | 3.26 | 4.36 | 5.2 | 3.02 | 3.48 | 4.16
22 | CCGATTAACATCAGGGGGGTATATGATGTTAATCGGGTCTTGATTCGCTTGACGCTGCTG | 5.34 | 2.99 | 4.19 | 5.73 | 3.95 | 4.1 | 3.59
23 | CCGATTAACATCAAAAACCCCCTTGATGTTAATCGGGTCTTGATTCGCTTGACGCTGCTG | 10.4 | 10.3 | 10.9 | 2.93 | 10.9 | 9.31 | 8.33
24 | CCGATTAACATCAAATGCCCCCCTGATGTTAATCGGGTCTTGATTCGCTTGACGCTGCTG | 5.13 | 4.38 | 3.91 | 5.28 | 4.71 | 5.31 | 4.49
